The results in this text go back to PubChem BioAssay (NCI).

This is part of a sample that, as a whole, favours compounds with a hit. Of some 83,000 tested, about 20% had one in any assay.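 In brief: 96-well plates, 48 h treatment, single concentration, percent growth endpoint.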 A number with no mark means an inactive call. Calls of active or inactive are those of the source. How the source made its calls: active means growth percent below 10; inactive means the rest.

Some test systems named below: DU-145 prostate; K-562 leukemia; MALME-3M melanoma; MDA-MB-231 breast; RXF 393 renal; SF-268 CNS; SF-295 CNS; SF-539 CNS; UACC-257 melanoma; M14 melanoma; HCT-15 colon; HT29 colon; SNB-75 CNS; SNB-19 CNS; U251 CNS; PC-3 prostate; SK-MEL-5 melanoma; UACC-62 melanoma; LOX IMVI melanoma; SK-MEL-28 melanoma.
Experiment in all cases: NCI-60 one-dose screen, 48 h (100 = growth as untreated, 0 = no growth, -100 = all killed)
Holding throughout (conditions): 10 µM unless noted

As to `CCOC(=O)c1c(C)c2c(n1Cc1ccccc1)CSCC2=O`, the growth with DU-145 prostate was 30.8% [100 µM]; with K-562 leukemia it was 18.6% [100 µM]; in the assay on MALME-3M melanoma, -16.3% [100 µM] (active); in the assay with MDA-MB-231 breast, -2.2% [100 µM] (active); in the assay with RXF 393 renal it was 17.1% [100 µM]; in the assay with SF-268 CNS, 21.4% [100 µM]. In addition, the growth with SF-295 CNS was 3.06% [100 µM] (active); with SF-539 CNS it was -23.7% [100 µM] (active); with UACC-257 melanoma it was 21.9% [100 µM]; with M14 melanoma it was -16% [100 µM] (active); in the assay on HCT-15 colon it was 11.7% [100 µM]; in the assay on HT29 colon, 7.91% [100 µM] (active). The growth in the assay on SNB-75 CNS is -13.9% [100 µM] (active); in the assay with SNB-19 CNS, 13.8% [100 µM]; in the assay on U251 CNS it was 17.5% [100 µM]; in the assay with PC-3 prostate, 7.17% [100 µM] (active); in the assay with SK-MEL-5 melanoma, -86.5% [100 µM] (active); in the assay with UACC-62 melanoma it was -35.4% [100 µM] (active). Also, the figures for the growth with LOX IMVI melanoma and in the assay with SK-MEL-28 melanoma were -24.4% [100 µM] (active) and 27.8% [100 µM], respectively.

Consider `C=Cc1cnc(Nc2ccc(OC)cc2)nc1NCCCNC(=O)C1CCC1`, for which the growth in the assay with DU-145 prostate was 46.3%; in the assay with K-562 leukemia, 34.3%; with MALME-3M melanoma, 52.5%; in the assay on MDA-MB-231 breast it was -6.62% (active); in the assay with RXF 393 renal, -1.29% (active); in the assay on SF-268 CNS, 28.5%. In addition, the growth in the assay with SF-295 CNS was 59.6%; in the assay with SF-539 CNS it was 22%; with UACC-257 melanoma, 70.5%; with M14 melanoma, 46.8%; with HCT-15 colon, 35.7%; in the assay with HT29 colon, 8.04% (active). The growth with SNB-75 CNS was -5.11% (active); in the assay with SNB-19 CNS, 57.5%; with U251 CNS it was 29%; in the assay with PC-3 prostate, 64.2%; in the assay on SK-MEL-5 melanoma, 37.5%; in the assay on UACC-62 melanoma, 82.3%. Besides, the growth was 20.4% in the assay on LOX IMVI melanoma and 80.3% with SK-MEL-28 melanoma.

As for `O=C1c2cccc3cccc(c23)C(=O)N1C/C=C/c1ccc2c3c(cccc13)C(=O)N(CCO)C2=O`, the growth in the assay with DU-145 prostate is 70.4%; in the assay with K-562 leukemia it was 79.9%; in the assay on MALME-3M melanoma, 75.5%; in the assay on MDA-MB-231 breast it was 62.1%; with RXF 393 renal, 27.9%; in the assay with SF-268 CNS, 87.7%. The growth in the assay on SF-295 CNS was 76.5%; in the assay on SF-539 CNS, 72.7%; with UACC-257 melanoma, 79.8%; in the assay on M14 melanoma, 87.8%; with HCT-15 colon, 75.3%; with HT29 colon it was 87%. Further, the growth in the assay with SNB-75 CNS is 58.6%; in the assay on SNB-19 CNS, 88%; in the assay with U251 CNS, 71.1%; in the assay on PC-3 prostate, 51.2%; in the assay on SK-MEL-5 melanoma, 89.9%; in the assay with UACC-62 melanoma it was 91.4%. Also, the figures for the growth in the assay with LOX IMVI melanoma and in the assay with SK-MEL-28 melanoma were 87.3% and 84.9%, respectively.

Regarding `CN(CCCNC(=O)Cc1ccc2ccc3cccc4ccc1c2c34)CCCNc1cc(-c2ccc3ccccc3c2)nc2ccccc12`, the growth with DU-145 prostate is -90.7% (active); with K-562 leukemia it was -82.8% (active); with MALME-3M melanoma it was -57.7% (active); in the assay on MDA-MB-231 breast, -75.2% (active); in the assay with RXF 393 renal, -24.1% (active); with SF-268 CNS, -77.6% (active). Also, the growth was -36% (active) with SF-295 CNS; -96.1% (active) in the assay with SF-539 CNS; -70% (active) with UACC-257 melanoma; -74.4% (active) in the assay with M14 melanoma; -69% (active) in the assay on HCT-15 colon; -80.8% (active) in the assay on HT29 colon. Besides, the growth in the assay with SNB-75 CNS is -94.6% (active); in the assay on SNB-19 CNS, -82.8% (active); in the assay with U251 CNS it was -49.3% (active); with PC-3 prostate, -87.5% (active); in the assay with SK-MEL-5 melanoma, -93.1% (active); with UACC-62 melanoma, -51.6% (active). Also, the growth in the assay on LOX IMVI melanoma was -54% (active); in the assay on SK-MEL-28 melanoma, -85.7% (active).

Take `CCOC(=O)C(Cc1ccc(OC)cc1)C(=O)OCC`: the growth in the assay with DU-145 prostate was -35.4% (active); in the assay on K-562 leukemia, 15.2%; with MALME-3M melanoma it was 58.1%; with MDA-MB-231 breast, 47.5%; in the assay with RXF 393 renal, -11.3% (active); with SF-268 CNS, 30.2%. Also, the growth with SF-295 CNS is 30.4%; with SF-539 CNS, 19.9%; in the assay on UACC-257 melanoma, 25.3%; with M14 melanoma it was 46.3%; with HCT-15 colon it was 36.7%; in the assay on HT29 colon, 21.3%. Also, the growth with SNB-75 CNS was 30.1%; in the assay with SNB-19 CNS it was 41.7%; in the assay on U251 CNS, 37.2%; with PC-3 prostate, 47.2%; in the assay on SK-MEL-5 melanoma, 53.1%; with UACC-62 melanoma it was 33.4%. For the same molecule, the growth with LOX IMVI melanoma is 17%; in the assay on SK-MEL-28 melanoma, 51.5%.

Turning to `CCOC(=O)/C=C1\S/C(=N\Nc2cc(=O)[nH]c3ccccc23)N(c2ccccc2)C1=O`, the growth is 109% with DU-145 prostate; 98.2% in the assay on K-562 leukemia; 101% in the assay with MALME-3M melanoma; 97.8% with MDA-MB-231 breast; 103% in the assay on RXF 393 renal; 104% in the assay with SF-268 CNS. The growth in the assay on SF-295 CNS was 103%; in the assay on SF-539 CNS it was 96.9%; in the assay with UACC-257 melanoma it was 107%; with M14 melanoma, 101%; in the assay on HCT-15 colon, 98.7%; in the assay with HT29 colon, 113%. Moreover, the growth in the assay with SNB-75 CNS is 80.1%; in the assay on SNB-19 CNS it was 100%; in the assay on U251 CNS, 94.2%; in the assay with PC-3 prostate it was 95.4%; with SK-MEL-5 melanoma, 104%; in the assay on UACC-62 melanoma, 97%. For the same molecule, the growth was 97.2% in the assay on LOX IMVI melanoma and 110% in the assay on SK-MEL-28 melanoma.

Turning to `C=CC(=O)Nc1ccc(Oc2nccc(Nc3nnc(-c4ccc(C)cc4)s3)n2)cc1`, the growth in the assay on DU-145 prostate is 78.5%; in the assay on K-562 leukemia it was 29.4%; in the assay on MALME-3M melanoma it was 52.6%; in the assay on MDA-MB-231 breast it was 88.4%; with RXF 393 renal, 88%; with SF-268 CNS it was 77.6%. Also, the growth was 56.9% with SF-295 CNS; 83.3% in the assay with SF-539 CNS; 86.5% with UACC-257 melanoma; 57.5% in the assay on M14 melanoma; 71.5% in the assay with HCT-15 colon; 103% in the assay with HT29 colon. Further, the growth with SNB-75 CNS was 61%; with SNB-19 CNS, 62.7%; in the assay on U251 CNS, 83%; with PC-3 prostate, 52.8%; in the assay with SK-MEL-5 melanoma, 46%; in the assay on UACC-62 melanoma, 44%. Also, the growth was 60.2% in the assay with LOX IMVI melanoma and 73.9% in the assay on SK-MEL-28 melanoma.
